# Test results from PubChem BioAssay (EPA / NIEHS).
# Inconclusive results are not listed. Calls of active or inactive are those of the source. Rule for the calls, unless noted: active = hit-call score of the fitted dose curve at least 0.9, where 1 is the maximum; inconclusive = response in the unintended direction; inactive = score below 0.9.
# Key:
# [1] = ATG_TGFb_CIS: Attagene CIS-FACTORIAL HepG2 Assay for human Transforming Growth Factor (TGF) (AID 2282967; active = hit-call score of the fitted dose curve at least 0.9, where 1 is the maximum; inactive = score below 0.9); details: HepG2 Attagene CIS TGFb reporter, mRNA transcription; actives raise or lower the signal
# Procedure, shortened: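 Cells were dosed for 24 hours, after which total RNA was reverse-transcribed and reporter sequences amplified, labeled and sized by capillary electrophoresis. Activity was fitted in both directions against DMSO.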
# [2] = ATG_VDRE_CIS: Attagene CIS-FACTORIAL HepG2 Assay for human Vitamin D Receptor Element (VDRE) (AID 2282968; active = hit-call score of the fitted dose curve at least 0.9, where 1 is the maximum; inactive = score below 0.9); details: HepG2 VDRE cis-reporter transcription, actives raise or lower the signal
# Procedure, shortened: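 In transiently transfected HepG2 liver cells, gain or loss of reporter mRNA after 24 h exposure is scored relative to DMSO, using fluorescence detection by capillary electrophoresis of RT-PCR products.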
# [3] = biological target: Nuclear receptor subfamily 1 group I member 3 (Homo sapiens) (UniProt Q14994); assay: ATG_CAR_TRANS: Attagene TRANS-FACTORIAL HepG2 Assay for human Constitutive Androstane Receptor (CAR) (AID 2282969); details: HepG2 Attagene TRANS-FACTORIAL CAR reporter;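 note: activators raise reporter mRNA above DMSO so AC50 marks induction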
# Procedure, shortened: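 Readout is reporter mRNA induction, quantified by fluorescent primer extension and capillary electrophoresis after RT-PCR. Cells were HepG2 transiently carrying chimeric NR-Gal4 constructs with GAL4-UAS reporters, treated for 24 h; activity scored upward from DMSO.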
# [4] = biological target: Estrogen receptor (Homo sapiens) (UniProt P03372); assay: ATG_ERa_TRANS: Attagene TRANS-FACTORIAL HepG2 Assay for human Estrogen Receptor alpha (ERa) (AID 2282970); details: HepG2 Attagene TRANS ERa GAL4 reporter, mRNA
# Procedure, shortened: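 HepG2 cells transiently transfected with multiplexed GAL4-UAS reporter units; ERa activity read via exogenous chimeric NR-Gal4 protein. After 24 hour compound exposure, reporter mRNA measured by RT-PCR with 6-FAM labelling and capillary electrophoresis; gain-of-signal fitted relative to DMSO.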
# [5] = biological target: X-box-binding protein 1 (Homo sapiens) (UniProt P17861); assay: ATG_Xbp1_CIS: Attagene CIS-FACTORIAL HepG2 Assay for human X-box Binding Protein 1 (XBP1) (AID 2282972; active = hit-call score of the fitted dose curve at least 0.9, where 1 is the maximum; inactive = score below 0.9); details: HepG2 XBP1 cis-element reporter, Attagene multiplex; actives raise or lower the signal
# Procedure, shortened: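 HepG2, transient MRTU transfection (cis-promoter driven), 24 h compound exposure. Total RNA → oligo(dT) RT → PCR → 6-FAM labeling → HpaI cut → CE. Bidirectional fit vs DMSO.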
# [6] = ATG_M_19_TRANS: Attagene TRANS-FACTORIAL HepG2 Assay for M19 Transcription Factor (Internal Marker) (AID 2282974); details: HepG2 Attagene TRANS-FACTORIAL M19 internal marker reporter
# Procedure, shortened: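 Cells: human HepG2, transiently transfected with multiplexed reporter transcription units. Exposure: 24 h. Detection: RT-PCR of reporter mRNA with capillary electrophoresis. Analysis: gain-of-signal vs DMSO.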
# [7] = ATG_GAL4_TRANS: Attagene TRANS-FACTORIAL HepG2 Assay for GAL4 (Internal Marker) (AID 2282976); details: HepG2 Attagene TRANS GAL4 internal marker reporter
# Procedure, shortened: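 HepG2 cells transiently transfected with multiplexed GAL4-UAS reporter constructs were dosed for 24 h. Reporter mRNA was measured by RT-PCR, 6-FAM primer extension, HpaI digestion and capillary electrophoresis, and gain of signal was fitted relative to DMSO.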
# [8] = biological target: Glucocorticoid receptor (Homo sapiens) (UniProt P04150); assay: ATG_GR_TRANS: Attagene TRANS-FACTORIAL HepG2 Assay for human Glucocorticoid Receptor (GR) (AID 2282978); details: HepG2 Attagene TRANS GR reporter, mRNA transcription;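 note: activators score as hits since higher reporter transcript over DMSO is fitted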
# Procedure, shortened: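 In this trans-factorial format, exogenous NR-GAL4 chimeric proteins in transfected HepG2 cells regulate GAL4-UAS reporter transcription. After 24 h treatment, reporter mRNA induction relative to DMSO is read by RT-PCR and capillary electrophoresis.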
# [9] = biological target: Estrogen-related receptor gamma (Homo sapiens) (UniProt P62508); assay: ATG_ERRg_TRANS: Attagene TRANS-FACTORIAL HepG2 Assay for human Estrogen-Related Receptor gamma (ERRg) (AID 2282977); details: HepG2 Attagene TRANS reporter, ERRg transactivation;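 note: hits increase reporter signal over DMSO so potencies reflect activators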
# Procedure, shortened: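 Transient HepG2 transfectants, 24 h compound exposure, GAL4-UAS reporter mRNA by RT-PCR/6-FAM labelling/capillary electrophoresis; positive direction vs DMSO.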
# [10] = biological target: Steroid hormone receptor ERR1 (Homo sapiens) (UniProt P11474); assay: ATG_ERRa_TRANS: Attagene TRANS-FACTORIAL HepG2 Assay for human Estrogen-Related Receptor alpha (ERRa) (AID 2282971); details: HepG2 Attagene TRANS reporter, ERRa transactivation
# Procedure, shortened: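 HepG2 cells transiently transfected with multiplexed GAL4-UAS reporter units reading chimeric ERRa-Gal4 activity; 24 h compound exposure. Reporter mRNA measured by RT-PCR, 6-FAM labelling, HpaI digest and capillary electrophoresis; gain of signal fitted versus DMSO baseline.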
# Nuclear receptor subfamily 1 group I member 3 (Homo sapiens), sequence (Q14994 whole entry, looked up, the tested form may be a part): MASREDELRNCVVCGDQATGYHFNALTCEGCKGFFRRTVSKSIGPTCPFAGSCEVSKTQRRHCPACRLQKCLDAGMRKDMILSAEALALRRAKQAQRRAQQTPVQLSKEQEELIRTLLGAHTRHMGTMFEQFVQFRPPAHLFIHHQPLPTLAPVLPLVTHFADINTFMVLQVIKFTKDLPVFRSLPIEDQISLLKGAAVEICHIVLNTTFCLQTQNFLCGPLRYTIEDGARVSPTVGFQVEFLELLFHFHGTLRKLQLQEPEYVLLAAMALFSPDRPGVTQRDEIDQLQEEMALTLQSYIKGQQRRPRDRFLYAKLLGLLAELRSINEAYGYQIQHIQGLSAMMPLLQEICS
# Steroid hormone receptor ERR1 (Homo sapiens), sequence (P11474 whole entry, looked up, the tested form may be a part): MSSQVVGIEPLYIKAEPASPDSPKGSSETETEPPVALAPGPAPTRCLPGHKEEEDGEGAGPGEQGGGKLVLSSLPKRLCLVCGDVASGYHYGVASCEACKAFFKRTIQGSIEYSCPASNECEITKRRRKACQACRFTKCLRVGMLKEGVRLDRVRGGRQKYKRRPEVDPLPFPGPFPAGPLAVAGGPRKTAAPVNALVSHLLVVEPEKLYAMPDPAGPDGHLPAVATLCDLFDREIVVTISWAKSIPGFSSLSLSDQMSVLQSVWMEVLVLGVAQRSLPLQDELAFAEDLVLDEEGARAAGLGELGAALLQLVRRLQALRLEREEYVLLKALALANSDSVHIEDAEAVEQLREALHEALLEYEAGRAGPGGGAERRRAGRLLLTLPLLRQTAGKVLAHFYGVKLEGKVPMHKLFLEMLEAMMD
# X-box-binding protein 1 (Homo sapiens), sequence (P17861 whole entry, looked up): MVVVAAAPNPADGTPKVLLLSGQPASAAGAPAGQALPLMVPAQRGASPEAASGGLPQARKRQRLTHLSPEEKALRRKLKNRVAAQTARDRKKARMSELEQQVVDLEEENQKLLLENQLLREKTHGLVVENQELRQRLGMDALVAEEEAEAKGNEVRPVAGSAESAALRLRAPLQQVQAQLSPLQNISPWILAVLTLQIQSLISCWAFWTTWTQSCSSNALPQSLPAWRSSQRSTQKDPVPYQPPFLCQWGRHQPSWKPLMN
# Estrogen-related receptor gamma (Homo sapiens), sequence (P62508 whole entry, looked up, the tested form may be a part): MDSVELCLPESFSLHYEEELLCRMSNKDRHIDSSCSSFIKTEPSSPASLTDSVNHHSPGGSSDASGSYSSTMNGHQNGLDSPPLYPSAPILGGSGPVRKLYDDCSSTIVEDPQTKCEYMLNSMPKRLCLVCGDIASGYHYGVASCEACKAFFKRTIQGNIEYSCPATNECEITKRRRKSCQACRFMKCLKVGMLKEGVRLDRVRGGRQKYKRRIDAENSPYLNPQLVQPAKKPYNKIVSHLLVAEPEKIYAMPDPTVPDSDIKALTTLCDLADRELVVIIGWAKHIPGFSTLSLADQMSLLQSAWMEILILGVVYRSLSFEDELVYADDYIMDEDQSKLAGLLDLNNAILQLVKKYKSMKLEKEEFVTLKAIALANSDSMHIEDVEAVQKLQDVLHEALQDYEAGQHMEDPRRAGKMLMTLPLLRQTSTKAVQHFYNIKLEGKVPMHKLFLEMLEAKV
# Glucocorticoid receptor (Homo sapiens), sequence (P04150 whole entry, looked up, the tested form may be a part): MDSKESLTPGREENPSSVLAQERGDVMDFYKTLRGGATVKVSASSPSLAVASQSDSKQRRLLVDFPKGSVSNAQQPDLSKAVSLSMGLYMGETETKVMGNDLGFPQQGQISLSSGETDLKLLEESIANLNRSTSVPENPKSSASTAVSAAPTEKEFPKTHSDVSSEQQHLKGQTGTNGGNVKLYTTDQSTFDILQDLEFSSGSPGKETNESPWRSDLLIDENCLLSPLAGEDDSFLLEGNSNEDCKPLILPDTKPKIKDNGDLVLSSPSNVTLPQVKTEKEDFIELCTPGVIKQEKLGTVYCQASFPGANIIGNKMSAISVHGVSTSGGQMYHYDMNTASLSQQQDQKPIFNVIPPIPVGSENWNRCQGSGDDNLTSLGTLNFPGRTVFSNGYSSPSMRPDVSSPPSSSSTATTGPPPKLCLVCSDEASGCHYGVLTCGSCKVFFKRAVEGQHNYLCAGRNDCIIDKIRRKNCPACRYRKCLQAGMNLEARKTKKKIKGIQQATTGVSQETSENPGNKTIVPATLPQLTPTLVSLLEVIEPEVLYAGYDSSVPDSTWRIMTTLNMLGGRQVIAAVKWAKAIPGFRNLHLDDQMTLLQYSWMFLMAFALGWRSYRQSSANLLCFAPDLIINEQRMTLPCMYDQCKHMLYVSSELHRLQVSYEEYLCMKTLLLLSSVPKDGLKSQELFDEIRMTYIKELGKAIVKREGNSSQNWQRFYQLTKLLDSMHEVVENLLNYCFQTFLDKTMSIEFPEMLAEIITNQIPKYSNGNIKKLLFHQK
# Estrogen receptor (Homo sapiens), sequence (P03372 whole entry, looked up, the tested form may be a part): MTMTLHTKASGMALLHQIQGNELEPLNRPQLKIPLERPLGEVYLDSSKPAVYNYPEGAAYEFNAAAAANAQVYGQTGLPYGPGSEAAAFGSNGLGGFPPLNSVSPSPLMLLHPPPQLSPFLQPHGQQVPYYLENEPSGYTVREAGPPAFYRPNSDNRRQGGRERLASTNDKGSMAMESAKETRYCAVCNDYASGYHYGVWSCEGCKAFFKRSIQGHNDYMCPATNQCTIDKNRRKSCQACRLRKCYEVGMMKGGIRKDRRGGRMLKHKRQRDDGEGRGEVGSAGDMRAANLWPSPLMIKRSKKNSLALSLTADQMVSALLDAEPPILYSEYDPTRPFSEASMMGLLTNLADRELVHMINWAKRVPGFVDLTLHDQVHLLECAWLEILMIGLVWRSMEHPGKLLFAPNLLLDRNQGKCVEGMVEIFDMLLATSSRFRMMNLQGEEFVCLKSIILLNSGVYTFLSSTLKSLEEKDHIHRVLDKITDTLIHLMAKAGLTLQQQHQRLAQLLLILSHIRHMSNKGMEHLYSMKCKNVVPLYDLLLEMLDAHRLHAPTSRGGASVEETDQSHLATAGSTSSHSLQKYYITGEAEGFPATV
compound,measurement,setting,value
CCN(CC)CC,outcome,[1],inactive
same,outcome,[2],inactive
same,outcome,[3],inactive
same,outcome,[4],inactive
same,outcome,[5],inactive
same,outcome,[6],inactive
same,outcome,[7],inactive
same,outcome,[8],inactive
FCOC(C(F)(F)F)C(F)(F)F,outcome,[1],inactive
same,outcome,[2],inactive
same,outcome,[3],inactive
same,outcome,[5],inactive
same,outcome,[6],inactive
same,outcome,[7],inactive
same,outcome,[8],inactive
CCCCCCCCC(C)=O,outcome,[1],inactive
same,outcome,[2],inactive
same,outcome,[3],inactive
same,outcome,[4],inactive
same,outcome,[5],inactive
same,outcome,[6],inactive
same,outcome,[8],inactive
O=S(=O)(O)c1ccc2cc(O)ccc2c1,outcome,[1],inactive
same,outcome,[2],inactive
same,outcome,[3],inactive
same,outcome,[5],inactive
same,outcome,[6],inactive
same,outcome,[8],inactive
C=CC(=O)OCCN(CC)CC,outcome,[1],inactive
same,AC50,[2],62.9 µM (active)
same,outcome,[3],inactive
same,AC50,[5],29 µM (active)
same,outcome,[6],inactive
same,outcome,[7],inactive
CC(C)(C)c1ccc(CCC=O)cc1,outcome,[1],inactive
same,outcome,[2],inactive
same,outcome,[3],inactive
same,AC50,[4],74 µM (active)
same,outcome,[5],inactive
same,outcome,[6],inactive
same,outcome,[8],inactive
CCc1cccc(CC)c1NC(=O)C(=O)O,outcome,[1],inactive
same,outcome,[2],inactive
same,outcome,[3],inactive
same,outcome,[5],inactive
same,outcome,[6],inactive
same,outcome,[7],inactive
same,outcome,[9],inactive
same,outcome,[8],inactive
Cc1ccc(C)c(S(=O)(=O)O)c1,outcome,[1],inactive
same,outcome,[2],inactive
same,outcome,[3],inactive
same,outcome,[5],inactive
same,outcome,[7],inactive
O=C(Nc1ccc(Cl)c(Cl)c1)c1cc(Cl)cc(Cl)c1O,outcome,[1],inactive
same,AC50,[2],2.27 µM (active)
same,outcome,[3],inactive
same,AC50,[4],6.62 µM (active)
same,AC50,[5],1.72 µM (active)
same,outcome,[9],inactive
same,outcome,[8],inactive
Cc1cc(C(=C2C=CC(=Nc3ccc(S(=O)(=O)O)cc3)C=C2)c2ccc(Nc3ccc(S(=O)(=O)O)cc3)cc2)cc(S(=O)(=O)O)c1N,outcome,[1],inactive
same,outcome,[2],inactive
same,outcome,[3],inactive
same,outcome,[10],inactive
same,outcome,[5],inactive
CC(C)C=O,outcome,[1],inactive
same,outcome,[2],inactive
same,outcome,[3],inactive
same,outcome,[10],inactive
same,outcome,[5],inactive
same,outcome,[6],inactive
same,outcome,[7],inactive
same,outcome,[9],inactive
same,outcome,[8],inactive
COc1cc(OC)nc(NC(=O)NS(=O)(=O)Nc2ccccc2C(=O)N(C)C)n1,outcome,[1],inactive
same,outcome,[2],inactive
same,outcome,[3],inactive
same,outcome,[4],inactive
same,outcome,[5],inactive
same,outcome,[8],inactive
COc1ccc(C#N)cc1,outcome,[1],inactive
same,outcome,[2],inactive
same,outcome,[3],inactive
same,outcome,[4],inactive
same,outcome,[5],inactive
same,outcome,[7],inactive
c1ccc(CNc2ncnc3c2ncn3C2CCCCO2)cc1 (stereo unspecified),outcome,[1],inactive
same,AC50,[2],22.9 µM (active)
same,outcome,[3],inactive
same,outcome,[5],inactive
O=C(F)C(F)(F)C(F)(F)C(F)(F)C(=O)F,outcome,[1],inactive
same,outcome,[2],inactive
same,outcome,[3],inactive
same,outcome,[4],inactive
same,outcome,[5],inactive
same,outcome,[7],inactive
C=CC(F)(F)C(F)(F)C(F)(F)C(F)(F)F,outcome,[1],inactive
same,outcome,[2],inactive
same,outcome,[3],inactive
same,outcome,[5],inactive
same,outcome,[7],inactive
same,outcome,[9],inactive
CCC(=O)C=Cc1ccc(OC)cc1,outcome,[1],inactive
same,AC50,[2],65.6 µM (active)
same,outcome,[3],inactive
same,outcome,[10],inactive
same,outcome,[5],inactive
same,outcome,[6],inactive
same,outcome,[9],inactive
Cc1ccc2ccc3ccc(C)cc3c2c1,outcome,[1],inactive
same,outcome,[2],inactive
same,outcome,[3],inactive
same,AC50,[4],7.58 µM (active)
same,outcome,[5],inactive
same,outcome,[6],inactive
same,outcome,[9],inactive
CC1CNCC(C)O1 (stereo unspecified),outcome,[1],inactive
same,outcome,[2],inactive
same,outcome,[3],inactive
same,outcome,[5],inactive
same,outcome,[7],inactive
same,outcome,[8],inactive
CCOC=C(C(=O)OCC)C(=O)OCC,outcome,[1],inactive
same,outcome,[2],inactive
same,outcome,[3],inactive
same,outcome,[4],inactive
same,outcome,[5],inactive
same,outcome,[6],inactive
same,outcome,[7],inactive
C=CC(=O)OCCC(F)(F)C(F)(F)C(F)(F)C(F)(F)C(F)(F)C(F)(F)F,outcome,[1],inactive
same,outcome,[2],inactive
same,outcome,[3],inactive
same,AC50,[4],12.8 µM (active)
same,outcome,[5],inactive
same,outcome,[7],inactive
same,outcome,[9],inactive
same,outcome,[8],inactive
O=C(c1cc(O)c(O)c(O)c1)c1ccc(O)c(O)c1O,outcome,[3],inactive
CCCCN(C)C,outcome,[3],inactive
Nc1ccn([C@@H]2O[C@H](CO)[C@@H](O)C2O)c(=O)n1 (stereo partly specified),outcome,[1],inactive
same,outcome,[2],inactive
same,outcome,[10],inactive
same,outcome,[5],inactive
same,outcome,[6],inactive
same,outcome,[7],inactive
same,outcome,[8],inactive
O=C1OC(=O)C(F)(F)C1(F)F,outcome,[1],inactive
same,outcome,[2],inactive
same,outcome,[10],inactive
same,outcome,[5],inactive
same,outcome,[6],inactive
same,outcome,[7],inactive
same,outcome,[8],inactive
CNNCc1ccc(C(=O)NC(C)C)cc1,outcome,[1],inactive
same,outcome,[2],inactive
same,outcome,[5],inactive
same,outcome,[6],inactive
same,outcome,[8],inactive
CCCCCCCCCCCC[N+](C)(C)CCCCCCCCCCCC,outcome,[1],inactive
same,outcome,[3],inactive
same,outcome,[4],inactive
same,outcome,[10],inactive
same,outcome,[5],inactive
same,outcome,[9],inactive
same,outcome,[8],inactive
CCCCC=O,outcome,[1],inactive
same,outcome,[2],inactive
same,outcome,[5],inactive
same,outcome,[7],inactive
OCCN1CN(CCO)CN(CCO)C1,outcome,[1],inactive
same,outcome,[2],inactive
same,AC50,[5],164 µM (active)
same,outcome,[6],inactive
same,outcome,[7],inactive
same,outcome,[8],inactive
Cc1ccc(C(=O)c2ccccc2)cc1,outcome,[1],inactive
same,outcome,[3],inactive
same,AC50,[4],27.8 µM (active)
same,outcome,[5],inactive
same,outcome,[6],inactive
same,outcome,[7],inactive
CCCCCc1ccc(O)cc1,outcome,[1],inactive
same,outcome,[3],inactive
same,AC50,[4],1.6 µM (active)
same,outcome,[5],inactive
Clc1ccc(Nc2nnc(Cc3ccncc3)c3ccccc23)cc1,outcome,[1],inactive
same,outcome,[3],inactive
same,outcome,[4],inactive
same,outcome,[5],inactive
same,outcome,[6],inactive
O=C1c2ccc(O)c(O)c2C(=O)c2c(O)ccc(O)c21,outcome,[1],inactive
same,outcome,[2],inactive
same,AC50,[4],4.53 µM (active)
same,outcome,[5],inactive
same,outcome,[9],inactive
